Test results published in the supplement of paper PMC11732987, “Enantioselective OTUD7B fragment discovery through chemoproteomics screening and high-throughput optimisation” (Communications Chemistry, 2025).
Values without a mark were called inactive.

Legend:
Assay in all cases: log2 ratio of Biotin-Ahx-Ub-VS probe labelling (fragment/DMSO); higher = less target engagement (more negative = stronger competition), active = hit call of the paper (q ≤ 0.05, log2 ratio ≤ -1)
Conditions in all cases: compound concentration: 200 uM; treatment time: 3 h
USP19 = target: T1, USP19 (UniProt O94966)
T1 sequence (whole entry): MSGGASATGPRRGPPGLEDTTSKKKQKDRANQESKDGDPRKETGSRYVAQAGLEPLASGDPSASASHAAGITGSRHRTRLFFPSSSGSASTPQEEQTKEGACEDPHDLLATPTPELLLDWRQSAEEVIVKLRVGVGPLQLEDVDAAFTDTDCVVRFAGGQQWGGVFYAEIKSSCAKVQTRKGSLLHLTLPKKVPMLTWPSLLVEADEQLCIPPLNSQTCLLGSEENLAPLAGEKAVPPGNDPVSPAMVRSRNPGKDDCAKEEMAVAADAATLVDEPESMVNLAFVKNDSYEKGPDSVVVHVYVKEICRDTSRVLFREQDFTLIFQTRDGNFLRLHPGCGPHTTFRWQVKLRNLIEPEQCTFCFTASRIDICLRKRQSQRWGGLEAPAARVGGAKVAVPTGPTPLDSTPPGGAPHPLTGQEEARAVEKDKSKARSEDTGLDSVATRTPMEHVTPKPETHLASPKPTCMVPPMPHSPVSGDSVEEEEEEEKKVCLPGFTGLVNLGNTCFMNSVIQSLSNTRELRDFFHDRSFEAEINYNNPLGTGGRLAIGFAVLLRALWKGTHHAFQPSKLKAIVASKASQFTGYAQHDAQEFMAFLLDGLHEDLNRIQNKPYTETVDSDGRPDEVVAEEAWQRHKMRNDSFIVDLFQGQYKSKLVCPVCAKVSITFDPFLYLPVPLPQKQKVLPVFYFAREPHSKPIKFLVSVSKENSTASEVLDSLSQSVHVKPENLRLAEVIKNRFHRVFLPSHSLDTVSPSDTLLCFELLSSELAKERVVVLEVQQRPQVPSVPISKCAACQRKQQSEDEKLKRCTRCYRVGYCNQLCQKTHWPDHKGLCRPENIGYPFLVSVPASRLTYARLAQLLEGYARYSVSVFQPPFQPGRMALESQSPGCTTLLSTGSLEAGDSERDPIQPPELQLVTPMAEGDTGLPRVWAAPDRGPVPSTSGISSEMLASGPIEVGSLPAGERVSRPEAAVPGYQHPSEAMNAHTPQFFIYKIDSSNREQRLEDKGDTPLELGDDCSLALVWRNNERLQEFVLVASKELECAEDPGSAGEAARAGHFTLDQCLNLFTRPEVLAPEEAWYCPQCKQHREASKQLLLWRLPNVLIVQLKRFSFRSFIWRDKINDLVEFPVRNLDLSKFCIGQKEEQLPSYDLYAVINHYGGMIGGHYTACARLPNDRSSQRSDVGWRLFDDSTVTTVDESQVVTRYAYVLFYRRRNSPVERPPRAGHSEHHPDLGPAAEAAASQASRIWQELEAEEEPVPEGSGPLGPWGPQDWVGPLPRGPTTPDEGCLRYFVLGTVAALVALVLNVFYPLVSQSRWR
In short: (§1)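 Triplicate samples of HEK293T lysate, 495 µg each, received fragment at 200 µM or vehicle for 3 h, followed by Biotin-Ahx-Ub-VS (0.5 µM final) for 1 h. After NeutrAvidin enrichment of labelled DUBs and LysC/trypsin digestion, peptides were run by diaPASEF LC-MS/MS. The values are average log2 fragment/vehicle ratios from global-median-normalised Spectronaut label-free quantities, tested by unpaired t-test on proteins having ≥2 unique peptides.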

USP22 = target: T2, USP22 (UniProt Q9UPT9)
T2 sequence (whole entry): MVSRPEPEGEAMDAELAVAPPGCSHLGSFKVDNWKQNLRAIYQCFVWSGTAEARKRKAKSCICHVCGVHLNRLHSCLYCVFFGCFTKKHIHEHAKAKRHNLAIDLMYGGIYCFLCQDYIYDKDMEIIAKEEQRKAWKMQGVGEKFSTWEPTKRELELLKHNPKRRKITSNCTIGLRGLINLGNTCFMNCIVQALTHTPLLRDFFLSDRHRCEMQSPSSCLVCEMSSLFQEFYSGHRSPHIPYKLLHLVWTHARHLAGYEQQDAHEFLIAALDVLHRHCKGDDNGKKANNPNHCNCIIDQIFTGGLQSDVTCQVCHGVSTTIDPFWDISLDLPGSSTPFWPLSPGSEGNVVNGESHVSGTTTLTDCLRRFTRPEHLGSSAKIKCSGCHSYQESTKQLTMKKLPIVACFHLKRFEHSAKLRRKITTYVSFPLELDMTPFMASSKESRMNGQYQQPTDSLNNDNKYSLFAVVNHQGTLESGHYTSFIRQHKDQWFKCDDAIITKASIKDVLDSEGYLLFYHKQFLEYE
In short: as §1

USP24 = USP24 (UniProt Q9UPU5)
Chain of USP24 (Q9UPU5 whole entry): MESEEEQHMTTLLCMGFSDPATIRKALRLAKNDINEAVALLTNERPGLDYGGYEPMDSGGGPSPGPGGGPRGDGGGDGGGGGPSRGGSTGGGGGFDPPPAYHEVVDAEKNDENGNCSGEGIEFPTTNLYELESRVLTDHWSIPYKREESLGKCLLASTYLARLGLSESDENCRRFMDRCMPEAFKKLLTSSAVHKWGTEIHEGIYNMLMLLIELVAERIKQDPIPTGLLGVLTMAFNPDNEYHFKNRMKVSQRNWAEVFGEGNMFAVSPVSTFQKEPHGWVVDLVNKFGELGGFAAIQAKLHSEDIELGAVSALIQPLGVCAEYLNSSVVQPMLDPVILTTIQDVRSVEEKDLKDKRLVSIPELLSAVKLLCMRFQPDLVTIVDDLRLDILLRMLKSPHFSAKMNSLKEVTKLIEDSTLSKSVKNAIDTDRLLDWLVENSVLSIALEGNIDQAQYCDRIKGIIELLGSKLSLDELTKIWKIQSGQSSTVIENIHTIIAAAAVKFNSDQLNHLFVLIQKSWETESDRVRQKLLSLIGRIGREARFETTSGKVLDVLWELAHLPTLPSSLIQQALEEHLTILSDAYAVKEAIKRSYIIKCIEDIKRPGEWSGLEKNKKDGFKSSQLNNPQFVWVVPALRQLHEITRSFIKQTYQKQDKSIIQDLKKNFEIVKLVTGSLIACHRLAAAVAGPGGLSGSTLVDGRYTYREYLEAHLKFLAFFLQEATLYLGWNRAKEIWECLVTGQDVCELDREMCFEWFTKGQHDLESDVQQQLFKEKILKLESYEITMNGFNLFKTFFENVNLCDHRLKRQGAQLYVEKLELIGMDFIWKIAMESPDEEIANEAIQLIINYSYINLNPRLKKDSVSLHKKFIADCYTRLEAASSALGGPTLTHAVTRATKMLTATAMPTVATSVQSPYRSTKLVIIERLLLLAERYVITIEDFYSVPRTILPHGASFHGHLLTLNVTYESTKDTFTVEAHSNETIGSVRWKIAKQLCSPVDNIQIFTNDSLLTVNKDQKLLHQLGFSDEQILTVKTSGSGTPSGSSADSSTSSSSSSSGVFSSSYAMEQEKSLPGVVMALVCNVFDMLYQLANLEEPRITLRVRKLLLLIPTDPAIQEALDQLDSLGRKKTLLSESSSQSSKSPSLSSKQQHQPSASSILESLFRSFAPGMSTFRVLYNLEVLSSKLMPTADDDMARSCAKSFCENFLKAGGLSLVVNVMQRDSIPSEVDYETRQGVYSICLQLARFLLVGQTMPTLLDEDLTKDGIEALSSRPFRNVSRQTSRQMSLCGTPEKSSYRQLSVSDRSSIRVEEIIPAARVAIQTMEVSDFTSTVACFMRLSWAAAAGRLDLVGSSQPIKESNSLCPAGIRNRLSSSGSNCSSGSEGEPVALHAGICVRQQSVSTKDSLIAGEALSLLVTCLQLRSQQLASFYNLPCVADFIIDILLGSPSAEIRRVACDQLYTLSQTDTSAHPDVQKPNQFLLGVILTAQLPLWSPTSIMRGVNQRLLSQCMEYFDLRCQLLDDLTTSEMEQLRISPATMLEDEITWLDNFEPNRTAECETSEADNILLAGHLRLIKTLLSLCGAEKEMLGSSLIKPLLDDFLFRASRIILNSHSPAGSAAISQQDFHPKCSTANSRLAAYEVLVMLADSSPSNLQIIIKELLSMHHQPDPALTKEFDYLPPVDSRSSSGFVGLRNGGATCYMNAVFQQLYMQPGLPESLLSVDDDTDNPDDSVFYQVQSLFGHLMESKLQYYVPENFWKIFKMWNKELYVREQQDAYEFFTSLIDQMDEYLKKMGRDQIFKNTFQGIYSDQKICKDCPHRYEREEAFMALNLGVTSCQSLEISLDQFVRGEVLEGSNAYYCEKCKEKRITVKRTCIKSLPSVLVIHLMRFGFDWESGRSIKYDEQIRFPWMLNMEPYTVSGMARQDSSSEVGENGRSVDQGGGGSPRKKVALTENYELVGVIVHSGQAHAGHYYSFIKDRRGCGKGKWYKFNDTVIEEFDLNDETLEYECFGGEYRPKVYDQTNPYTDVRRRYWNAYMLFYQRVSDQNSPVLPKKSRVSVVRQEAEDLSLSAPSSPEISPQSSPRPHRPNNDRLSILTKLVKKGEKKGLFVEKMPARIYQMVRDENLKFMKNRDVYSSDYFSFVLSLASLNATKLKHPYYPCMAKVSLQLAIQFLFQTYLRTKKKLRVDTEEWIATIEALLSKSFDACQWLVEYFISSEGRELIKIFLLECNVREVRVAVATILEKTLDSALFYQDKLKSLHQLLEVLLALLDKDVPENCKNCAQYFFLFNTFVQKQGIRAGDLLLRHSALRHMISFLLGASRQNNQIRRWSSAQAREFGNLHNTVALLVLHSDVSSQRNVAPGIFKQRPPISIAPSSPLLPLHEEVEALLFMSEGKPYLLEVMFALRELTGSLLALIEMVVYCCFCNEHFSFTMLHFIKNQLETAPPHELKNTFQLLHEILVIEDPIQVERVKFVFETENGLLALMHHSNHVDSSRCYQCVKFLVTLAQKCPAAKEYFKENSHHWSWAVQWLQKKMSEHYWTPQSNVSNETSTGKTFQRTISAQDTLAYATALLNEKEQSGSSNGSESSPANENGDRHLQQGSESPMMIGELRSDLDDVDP
In short: as §1

USP25 = target: T3, USP25 (UniProt Q9UHP3)
T3 sequence (whole entry): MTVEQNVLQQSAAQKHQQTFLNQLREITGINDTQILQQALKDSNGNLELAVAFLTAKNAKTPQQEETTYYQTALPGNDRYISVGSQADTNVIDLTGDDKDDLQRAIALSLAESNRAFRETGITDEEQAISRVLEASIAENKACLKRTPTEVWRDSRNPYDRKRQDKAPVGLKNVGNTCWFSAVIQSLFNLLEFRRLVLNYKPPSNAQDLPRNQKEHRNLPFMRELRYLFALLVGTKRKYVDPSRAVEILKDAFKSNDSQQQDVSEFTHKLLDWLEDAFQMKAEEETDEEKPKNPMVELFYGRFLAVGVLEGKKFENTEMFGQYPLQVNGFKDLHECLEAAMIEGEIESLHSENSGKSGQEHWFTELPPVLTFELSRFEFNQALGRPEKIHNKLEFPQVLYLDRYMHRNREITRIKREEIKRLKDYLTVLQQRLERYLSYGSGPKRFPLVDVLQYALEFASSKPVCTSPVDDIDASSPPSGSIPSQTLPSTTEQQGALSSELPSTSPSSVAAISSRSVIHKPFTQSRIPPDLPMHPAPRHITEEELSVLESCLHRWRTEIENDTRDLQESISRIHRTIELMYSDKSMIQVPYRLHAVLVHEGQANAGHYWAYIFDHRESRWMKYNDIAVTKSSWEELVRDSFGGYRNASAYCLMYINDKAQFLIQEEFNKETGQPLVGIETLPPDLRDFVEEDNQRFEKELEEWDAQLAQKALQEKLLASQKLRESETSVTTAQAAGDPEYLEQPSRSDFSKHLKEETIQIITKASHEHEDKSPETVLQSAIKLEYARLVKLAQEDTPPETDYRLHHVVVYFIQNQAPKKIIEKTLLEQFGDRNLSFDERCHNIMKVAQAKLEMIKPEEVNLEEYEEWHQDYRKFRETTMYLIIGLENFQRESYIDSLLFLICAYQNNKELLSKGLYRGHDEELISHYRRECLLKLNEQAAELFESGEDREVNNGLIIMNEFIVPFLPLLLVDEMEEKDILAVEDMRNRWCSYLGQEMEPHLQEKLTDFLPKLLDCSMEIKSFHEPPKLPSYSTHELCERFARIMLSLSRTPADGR
In short: as §1

USP28 = target: T4, USP28 (UniProt Q96RU2)
T4 sequence (whole entry): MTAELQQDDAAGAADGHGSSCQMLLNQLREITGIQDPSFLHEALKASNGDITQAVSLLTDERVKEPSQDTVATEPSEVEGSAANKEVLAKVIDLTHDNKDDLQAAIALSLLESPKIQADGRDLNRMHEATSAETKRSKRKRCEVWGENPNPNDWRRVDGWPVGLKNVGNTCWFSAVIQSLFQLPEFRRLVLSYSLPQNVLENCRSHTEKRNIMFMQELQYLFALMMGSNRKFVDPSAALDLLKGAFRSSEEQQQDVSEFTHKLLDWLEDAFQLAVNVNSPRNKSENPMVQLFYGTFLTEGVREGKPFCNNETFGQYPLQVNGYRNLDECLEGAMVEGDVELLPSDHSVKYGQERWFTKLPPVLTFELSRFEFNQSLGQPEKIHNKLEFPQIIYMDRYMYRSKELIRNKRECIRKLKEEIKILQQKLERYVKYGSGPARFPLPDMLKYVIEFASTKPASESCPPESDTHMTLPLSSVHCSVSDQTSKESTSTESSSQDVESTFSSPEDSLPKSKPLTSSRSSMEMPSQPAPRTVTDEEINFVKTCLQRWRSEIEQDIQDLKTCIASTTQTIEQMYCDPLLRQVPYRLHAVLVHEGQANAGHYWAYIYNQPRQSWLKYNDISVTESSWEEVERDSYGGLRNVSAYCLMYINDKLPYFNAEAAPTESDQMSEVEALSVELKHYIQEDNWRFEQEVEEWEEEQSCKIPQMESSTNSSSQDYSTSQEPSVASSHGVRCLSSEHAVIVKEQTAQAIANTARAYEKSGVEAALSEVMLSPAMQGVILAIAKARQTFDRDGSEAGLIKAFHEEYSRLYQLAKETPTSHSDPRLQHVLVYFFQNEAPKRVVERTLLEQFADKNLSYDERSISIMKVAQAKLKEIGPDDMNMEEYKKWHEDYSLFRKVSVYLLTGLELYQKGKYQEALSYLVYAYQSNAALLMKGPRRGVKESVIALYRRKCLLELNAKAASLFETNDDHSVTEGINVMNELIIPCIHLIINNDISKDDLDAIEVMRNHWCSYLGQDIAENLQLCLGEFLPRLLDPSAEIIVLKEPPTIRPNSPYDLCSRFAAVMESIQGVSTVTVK
In short: as §1

For O=C(CCl)N1CC=C(c2c[nH]c3ccccc23)CC1, the “log2 ratio of Biotin-Ahx-Ub-VS probe labelling” value (“log2 ratio” below) (USP19) was -1.72 (active), the “log2 ratio” value (USP22) was -0.57 and the “log2 ratio” value (USP24) was -1.48 (active). For the same molecule, the “log2 ratio” value (USP25) was -0.457 and the “log2 ratio” value (USP28) was -1.1 (active).
